Compounds with a hit are over-represented: about 1.8% of the library has one in this group of screens.
Neddylation inh: inhibitors of cullin neddylation, primary screen, biochemical, TR-FRET, uHTS, NAE and Ubc12. calls only at 25 µM. AID 651699, 2012. 0.58% of 360,000 active. NEDD8-conjugating enzyme Ubc12 (Homo sapiens) + NEDD8-activating enzyme E1 regulatory …; in the data active = inhibition above about 36%
Target sequence (P61081 whole entry, looked up): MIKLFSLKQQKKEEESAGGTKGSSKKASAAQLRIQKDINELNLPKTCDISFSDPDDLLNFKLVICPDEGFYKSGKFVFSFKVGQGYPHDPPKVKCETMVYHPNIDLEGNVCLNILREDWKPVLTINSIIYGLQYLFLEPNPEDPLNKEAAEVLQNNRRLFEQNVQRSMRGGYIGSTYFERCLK
Target sequence (Q13564 whole entry, looked up): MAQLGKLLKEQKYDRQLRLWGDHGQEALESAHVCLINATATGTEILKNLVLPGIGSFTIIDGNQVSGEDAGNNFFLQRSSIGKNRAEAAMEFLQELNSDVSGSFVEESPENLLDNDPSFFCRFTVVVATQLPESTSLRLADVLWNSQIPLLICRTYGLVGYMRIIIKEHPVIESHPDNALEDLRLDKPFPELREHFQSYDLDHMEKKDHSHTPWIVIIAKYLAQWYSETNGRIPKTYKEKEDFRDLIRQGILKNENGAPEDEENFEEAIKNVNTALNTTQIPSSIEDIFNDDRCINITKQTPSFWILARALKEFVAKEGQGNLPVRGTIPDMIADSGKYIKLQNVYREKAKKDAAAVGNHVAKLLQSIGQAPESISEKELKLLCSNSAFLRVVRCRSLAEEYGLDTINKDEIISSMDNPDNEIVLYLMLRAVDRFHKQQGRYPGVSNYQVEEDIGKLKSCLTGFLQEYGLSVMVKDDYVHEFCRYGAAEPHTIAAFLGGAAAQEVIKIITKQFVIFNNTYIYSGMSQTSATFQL
UBC13 inh: UBC13 polyubiquitin chain formation inhibitors, primary screen, biochemical, TR-FRET, uHTS; Ubiquitin-conjugating enzyme E2 N (Homo sapiens), P61088; inhibition, % at 20 µM; 0.47% of 330,000 active; in the data active = inhibition above about 45%, passing the limit was not always enough
MBD2 DNA inh: inhibitors of MBD2 binding to methylated DNA, primary screen, biochemical, TR-FRET, DNA-binding domain, human. Methyl-CpG-binding domain protein 2 (Homo sapiens), Q9UBB5. MBD2 binding to methylated oligonucleotide. inhibition, % at 4.4 µM. 0.31% of 370,000 active; in the data active = inhibition above about 13%
UHRF1 binding: UHRF1 methylated DNA binding inhibitors, primary screen, counter-screen for MBD2 inhibitor project, biochemical, TR-FRET, human UHRF1, single concentration; UHRF1 binding to methylated oligo; inhibition, % at 4.4 µM; 0.75% of 370,000 active; AID 687016, 2013;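 note: UHRF1 SRA domain binding a hemimethylated CpG hairpin DNA probe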
UHRF1 ctr MBD2: UHRF1 methylated DNA binding inhibitors, counter-screen for MBD2 inhibitor project, biochemical, TR-FRET, human UHRF1; shares compounds with MBD2 DNA inh; UHRF1 binding to methylated oligonucleotide; inhibition, % at 4.4 µM; 25% of 1,000 active; AID 720530, 2013;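 note: UHRF1 SRA domain binding a labeled hemimethylated CpG hairpin DNA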
MBD2 confirm: inhibitors of MBD2 binding to methylated DNA, confirmation, biochemical, TR-FRET, DNA-binding domain, human; shares compounds with MBD2 DNA inh; TR-FRET MBD2-DBD binding to methylated oligonucleotide; inhibition, % at 4.4 µM; 26% of 1,000 active; in the data active = inhibition above about 14%
Each line names hits and unclear results; the compound was inactive in the other large screens (follow-up assays come after a bar, where shown). Cut-off read from the data, not from the text of the source, unless noted: active = inhibition above about 21%; inactive = the rest.

CN(Cc1ccccc1)c1oc(-c2ccco2)nc1C#N	none (not shown: Neddylation inh)
O=C(Cn1cnc(S(=O)(=O)N2CCCC2)c1)Nc1ccccc1	none
O=C(CCS(=O)(=O)c1cc2c(cc1Cl)NC(=O)CO2)NCCc1ccccc1	MBD2 DNA inh 31 | UHRF1 ctr MBD2 inactive | MBD2 confirm inactive
O=C(CSc1cn[nH]n1)Nc1cccc(C(=O)O)c1	MBD2 DNA inh 15 | UHRF1 ctr MBD2 inactive | MBD2 confirm inactive
CCOc1ccccc1OCC(=O)Nc1cc(S(=O)(=O)N2CCCCC2)ccc1N1CCN(CC)CC1	none
C#CCOCCOCCOCCNc1nc(N2CCN(C(=O)[C@H](CCCCN)n3cc(C(N)CO)nn3)CC2)nc(N2CCN(C(=O)[C@H](CCC(=O)O)n3cc(C(N)CC(C)C)nn3)CC2)n1 (some centres undefined)	none (no result: Neddylation inh, MBD2 DNA inh, UHRF1 binding)
C=CC(=O)N1C/C(=C/c2ccc(F)cc2)C(=O)/C(=C\c2ccc(F)cc2)C1	MBD2 DNA inh 15, UHRF1 binding 40 (no result: UBC13 inh) | UHRF1 ctr MBD2 25 | MBD2 confirm 15
CCCCn1c(SCC(=O)Nc2sc3c(c2C(N)=O)CCC3)nnc1-c1ccccc1	MBD2 DNA inh 13.2 | UHRF1 ctr MBD2 inactive | MBD2 confirm inactive
O=C(NC1CCCCCC1)C1CCC(CNS(=O)(=O)c2ccc(Br)s2)CC1 (centres undefined)	MBD2 DNA inh 13.8, UHRF1 binding 23.4 | UHRF1 ctr MBD2 inactive | MBD2 confirm inactive
COc1ccc(S(=O)(=O)NCc2ccncc2)cc1NC(=O)c1ccccc1	MBD2 DNA inh 16, UHRF1 binding 33 | UHRF1 ctr MBD2 inactive | MBD2 confirm inactive
CCCCOc1ccc(C(=O)Nc2ccc(N3CCN(C(=O)C(C)C)CC3)cc2)cc1	MBD2 DNA inh 33.0 | UHRF1 ctr MBD2 inactive | MBD2 confirm inactive
COc1ccc(S(=O)(=O)CCC(=O)N2CCN(c3ccc(C(C)=O)cc3)CC2)cc1	MBD2 DNA inh 18.4, UHRF1 binding 31.3 | UHRF1 ctr MBD2 inactive | MBD2 confirm inactive
O=S(=O)(c1ccc2nc(-c3ccco3)c(-c3ccco3)nc2c1)N1CCOCC1	MBD2 DNA inh 14.4, UHRF1 binding 29.6 | UHRF1 ctr MBD2 inactive | MBD2 confirm inactive
O=[N+]([O-])c1ccc(OCCn2cncn2)cc1	none
NS(=O)(=O)c1ccc(NC(=S)NCc2ccc(F)cc2)cc1	none
O=C(CCS(=O)(=O)c1ccc(Br)cc1)N1CCN(c2ccc(F)cc2)CC1	MBD2 DNA inh 25.7, UHRF1 binding 72.8 | UHRF1 ctr MBD2 inactive | MBD2 confirm inactive
O=c1nc2c(O)cccn2c2c1c(=O)[nH]c1ccccc12	MBD2 DNA inh 23, UHRF1 binding 43 (no result: UBC13 inh) | UHRF1 ctr MBD2 25 | MBD2 confirm 26
O=C(Nc1cccc2cccnc12)c1cccnc1	none
O=C(Cn1cc(COc2ccccc2C(F)(F)F)nn1)c1ccc(O)cc1	MBD2 DNA inh 15.3, UHRF1 binding 22.1 (no result: UBC13 inh) | UHRF1 ctr MBD2 inactive | MBD2 confirm inactive
COc1ccccc1NC(=O)N1CCC(c2nc3cc(C)c(C)cc3[nH]2)CC1	MBD2 DNA inh 13.4 | UHRF1 ctr MBD2 inactive | MBD2 confirm inactive
CCOC(=O)C1CCCN(C(=O)c2cccc3ccccc23)C1 (centres undefined)	none
O=Cc1ccc2oc3nc4n(c(=O)c3c(=O)c2c1)CCCS4	MBD2 DNA inh 17.7 | UHRF1 ctr MBD2 37.7 | MBD2 confirm 35.9
CC(=O)N(CC1CCCO1)c1nnc(-c2cnccn2)s1 (centres undefined)	none
O=C(O)c1ccc2c(c1)C(=O)/C(=C\c1ccco1)C2=O	MBD2 DNA inh 28.5, UHRF1 binding 88.0 | UHRF1 ctr MBD2 38.1 | MBD2 confirm inactive
COc1cc(OC)nc(Oc2ccccc2/C=N/O)n1	MBD2 DNA inh 15 | UHRF1 ctr MBD2 inactive | MBD2 confirm inactive
CC(CCc1ccccc1)NC(=O)CN1CCN(Cc2ccc(Cl)cc2)C1=O (centres undefined)	MBD2 DNA inh 17 | UHRF1 ctr MBD2 inactive | MBD2 confirm inactive
CCCC(CCC)C(=O)OC1C[C@H]2CC[C@@H](C1)[N+]2(C)C (some centres undefined)	none
Cc1ccc(-c2c(C)c(-c3ccc(F)cc3)nc(N)c2C#N)o1	MBD2 DNA inh 19 (not shown: Neddylation inh) | UHRF1 ctr MBD2 inactive | MBD2 confirm inactive
CN1CCC(N2CCN(C3CN(Cc4cn(Cc5cccc(C(F)(F)F)c5)nn4)S(=O)(=O)C3)CC2)CC1 (centres undefined)	MBD2 DNA inh 14, UHRF1 binding 23 (no result: UBC13 inh) | UHRF1 ctr MBD2 inactive | MBD2 confirm inactive
O=C(CN1C(=O)CC(c2ccco2)Sc2ccccc21)NCc1ccc2c(c1)OCO2 (centres undefined)	none (no result: MBD2 DNA inh, UHRF1 binding)
CCc1nnc(NC(=O)CSc2ccc(-c3ccc(C)cc3)nn2)s1	none
CN(Cc1cn(Cc2cccc(Cl)c2)nn1)C1CN(Cc2cn(Cc3cccc(Cl)c3)nn2)S(=O)(=O)C1 (centres undefined)	MBD2 DNA inh 14 (no result: UBC13 inh) | UHRF1 ctr MBD2 inactive | MBD2 confirm inactive
CCC(Oc1ccccc1)C(=O)Nc1ccc(S(=O)(=O)N2CCOCC2)cc1 (centres undefined)	none
CN(Cc1ccco1)c1ncnc2ccc(-c3ccccc3Cl)cc12	none
O=C1c2ccccc2C(=O)N1Cc1nc2ccccc2c(=O)n1CCCn1ccnc1	none (no result: UBC13 inh)
O=C(O)CCC(=O)N1CCN(c2nc(-c3ccccc3)c3cc(Br)ccc3n2)CC1	none
COc1ccc(-c2oc3c(CC=C(C)C)c(O[C@@H]4O[C@H](CO)[C@@H](O)[C@H](O)[C@H]4O)cc(O)c3c(=O)c2O[C@@H]2O[C@@H](C)[C@H](O)[C@@H](O)[C@H]2O)cc1	none (no result: Neddylation inh, MBD2 DNA inh, UHRF1 binding)
Cc1nc2ccccc2c(=O)n1/N=C/c1ccc(O)c(O)c1O	MBD2 DNA inh 27, UHRF1 binding 37 | UHRF1 ctr MBD2 inactive | MBD2 confirm inactive
C#CCOCCOCCOCCNc1nc(N2CCN(C(=O)Cn3cc(CCCN=C(N)N)nn3)CC2)nc(N2CCN(C(=O)[C@H](CCCCN)n3cc(CCCC)nn3)CC2)n1	none
O=C(O)c1cccc(Sc2cc(Cl)ccc2C(=O)O)c1	MBD2 DNA inh 13.4 | UHRF1 ctr MBD2 inactive | MBD2 confirm inactive
CC(=O)OCCCN(C)CC/C=C1/c2ccccc2CSc2ccccc21	none
CCOC(=O)c1cnc2ccc(C)cc2c1Sc1ccc(F)cc1	none
CCCc1cc(=O)[nH]c(SCC(=O)N2c3ccccc3NC(=O)C2(C)C)n1	none
O=S1(=O)CC(N2CCN(CCO)CC2)CN1Cc1cn(Cc2ccc(C(F)(F)F)cc2)nn1 (centres undefined)	MBD2 DNA inh 14 (no result: UBC13 inh) | UHRF1 ctr MBD2 inactive | MBD2 confirm inactive
CC(C)NC(=O)N(C)C[C@H]1Oc2c(NC(=O)Nc3ccccc3)cccc2C(=O)N([C@H](C)CO)C[C@@H]1C	none
CCOC(=O)C1CCN(CC(=O)Nc2c(C(=O)OC)[nH]c3cccc(Cl)c23)CC1	MBD2 DNA inh 14 | UHRF1 ctr MBD2 inactive | MBD2 confirm inactive
COc1cccc(/C=C/C(=O)OCC(=O)c2ccc(C)c(C)c2)c1OC	none
